PI5P4K alpha inh: blocks human PI5P4K alpha kinase activity | PI5P4Kalpha enzyme, ADP-Glo luminescence, 60 min; stronger effect = lower value | P48426 | max response, % | 1.2% of 330,000 active; active means max response of -50% or lower; inconclusive means between -30% and -50%; inactive means -30% or higher; further: value at the top dose of about 77 µM
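ADP-Glo luminescence end-point read after a 60 min room-temperature kinase reaction of PI5P4Kalpha plus substrate, initiated with ATP at 5 microM final. Buffer: 0.038 M HEPES pH 7.4, EGTA, 0.1% CHAPS, 5% DMSO.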
USP1-UAF1 inh: USP1/UAF1 (human) deubiquitinase inhibition. O94782. recombinant USP1/UAF1, Ub-Rhodamine cleavage fluorescence. Potency, µM (highest dose often 57.1 µM), for the others: at the highest dose activity change, negative = inhibition, usual class: inhibitors. 0.23% of 390,000 active. AID 743255; further: potency means the concentration at half of the fitted maximal effect; nearly all actives have a fitted effect of over 60% in size
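In this screen, compounds sit with the deubiquitinase complex (1nM) for 15 min at room temperature before Ub-Rho is added at 150nM final. Fluorescence rise is then followed for 6 reads every 60 seconds.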
PLK1 PBD block: inhibitors of human PLK1 polo-box domain binding. P53350. Plk1 PBD binding of FITC phosphopeptide, fluorescence polarization. AID 720504. Potency, µM, without a hit: max response, negative = inhibition, actives largely listed as inhibitors. 2.8% of 360,000 active; further: potency means the concentration at half of the fitted maximal effect; series mostly up to about 57 µM; nearly all actives have a fitted effect of over 65% in size
USP2a inh: inhibitors of human ubiquitin-specific protease USP2a | Potency, µM (highest dose often 38.3 µM), without a hit: at the highest dose activity change, negative = inhibition, hits mostly inhibitors | O75604 | USP2 core, Ub-CHOP2 coupled fluorogenic reporter, 485/531 | 0.01% of 330,000 active | AID 463254;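 further: potency means the concentration at half of the fitted maximal effect; plate controls were DMSO wells for no effect and full inhibition by NEM control for full effect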
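USP2 core (10nM final) preincubated 30min RT with compound in 20mM Tris-HCl pH 8.0, 2mM CaCl2, 2mM beta-mercaptoethanol, 0.05% CHAPS; 25nM Ub-CHOP2 plus 25nM reporter substrate added, fluorescence (Ex485/Em531) read after 60min.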
WRN inhibitor: WRN helicase (human) inhibition; WRN helicase unwinding, fluorescent forked duplex, kinetic; Potency, µM (highest dose often 114 µM), inactives show top-dose activity change, negative = inhibition, usual class: inhibitors; 0.46% of 360,000 active; further: potency means the concentration at half of the fitted maximal effect; nearly all actives have a fitted effect of over 55% in size
Target sequence (Q14191 whole entry, looked up): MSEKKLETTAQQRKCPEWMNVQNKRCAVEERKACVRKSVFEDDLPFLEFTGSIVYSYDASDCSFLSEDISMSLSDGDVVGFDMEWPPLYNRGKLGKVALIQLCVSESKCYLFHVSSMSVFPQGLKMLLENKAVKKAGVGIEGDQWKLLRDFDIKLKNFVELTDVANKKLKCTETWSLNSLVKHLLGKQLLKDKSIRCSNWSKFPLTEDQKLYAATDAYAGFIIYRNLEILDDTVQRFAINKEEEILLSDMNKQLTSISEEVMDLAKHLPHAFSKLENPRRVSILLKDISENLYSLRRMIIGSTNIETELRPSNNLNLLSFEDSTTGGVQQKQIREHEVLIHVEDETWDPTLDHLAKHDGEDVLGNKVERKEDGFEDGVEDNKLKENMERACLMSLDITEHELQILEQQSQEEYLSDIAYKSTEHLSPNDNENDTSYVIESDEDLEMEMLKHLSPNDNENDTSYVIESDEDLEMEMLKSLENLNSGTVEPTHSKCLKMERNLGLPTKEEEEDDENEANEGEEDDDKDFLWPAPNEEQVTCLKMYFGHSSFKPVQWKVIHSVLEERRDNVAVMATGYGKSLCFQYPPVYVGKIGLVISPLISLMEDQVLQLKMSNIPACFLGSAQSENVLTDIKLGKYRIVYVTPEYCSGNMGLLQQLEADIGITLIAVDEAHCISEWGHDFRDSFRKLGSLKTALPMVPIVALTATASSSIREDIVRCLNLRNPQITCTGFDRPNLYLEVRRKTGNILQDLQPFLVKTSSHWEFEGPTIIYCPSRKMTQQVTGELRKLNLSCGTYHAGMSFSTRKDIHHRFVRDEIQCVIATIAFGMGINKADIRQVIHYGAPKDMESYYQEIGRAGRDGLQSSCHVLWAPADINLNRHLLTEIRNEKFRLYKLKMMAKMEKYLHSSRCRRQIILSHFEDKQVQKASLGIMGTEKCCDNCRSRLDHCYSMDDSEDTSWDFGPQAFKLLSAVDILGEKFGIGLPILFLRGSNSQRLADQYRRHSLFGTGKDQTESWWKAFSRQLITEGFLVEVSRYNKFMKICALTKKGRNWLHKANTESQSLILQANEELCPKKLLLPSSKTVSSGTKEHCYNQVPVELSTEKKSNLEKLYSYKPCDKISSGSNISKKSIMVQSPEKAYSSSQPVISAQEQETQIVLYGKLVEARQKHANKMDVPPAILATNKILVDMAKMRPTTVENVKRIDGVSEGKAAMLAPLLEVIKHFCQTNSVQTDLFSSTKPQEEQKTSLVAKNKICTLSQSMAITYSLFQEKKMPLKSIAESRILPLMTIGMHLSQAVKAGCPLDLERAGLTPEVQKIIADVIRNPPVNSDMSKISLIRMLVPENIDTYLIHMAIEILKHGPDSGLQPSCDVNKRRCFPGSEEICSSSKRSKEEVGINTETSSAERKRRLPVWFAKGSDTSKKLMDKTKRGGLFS
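WRN at 20 nM final preincubated with compound 15 min at room temperature; reaction started with 100 nM fluorophore/quencher forked duplex oligonucleotide and 2 mM ATP final. Unwinding followed kinetically by red fluorescence (ex 525, em 598 nm).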
Active calls of the source: *; ? = inconclusive; / = not tested or not shown; [ ] = dose if it differs, or a comment. An excerpt weighted towards active compounds, which were near 3.3% of everything screened. Unless noted, the call rests on the fitted dose curve; in most records, active means well fitted curve in the direction sought with a large enough effect; inconclusive means small, poorly fitted or top-dose-only effect, or another doubt; inactive means no such curve, though single readings can be large; an effect the other way counts as inactive or inconclusive. Unless noted, on the % scale 0 is the no-effect control and ±100 the full control effect.

SMILES	PI5P4K alpha inh	USP1-UAF1 inh	PLK1 PBD block	USP2a inh	WRN inhibitor
O=C(CCNS(=O)(=O)c1ccc2[nH]c(=O)oc2c1)NCc1ccccc1	-6.3	-15.1%	?	2.0%	-2.2%
COC(=O)CC/C(O)=C1\C(=O)CC(C)(C)CC1=NCCc1nc2ccccc2[nH]1	-5.0	-19.6%	21.2µM*	2.2%	8.5%
O=[N+]([O-])c1ccc(Cl)c(/C=N/n2c(COc3ccccc3)n[nH]c2=S)c1	6.6	0.2%	23.8µM*	1.3%	-16.3%
c1ccc(Nc2ccnc(Nc3ccccc3)n2)cc1	7.8	-20.6%	-7.7%	1.6%	-3.3%
CCOc1cc(C(c2c(C)[nH][nH]c2=O)c2c(C)[nH][nH]c2=O)cc([N+](=O)[O-])c1O	-17.7	-17.0%	-11.5%	-0.7%	-1.7%[11.6 µM]
COc1ccc(-c2nnc(SCC(=O)NNC(=O)Cc3ccccc3)n2C)cc1OC	-11.8	-18.4%	26.7µM*	3.1%	-15.4%
CCN(CC)S(=O)(=O)c1ccc(N2CCOCC2)c(NC(=O)COc2ccc(Cl)cc2)c1	-4.0	-17.2%	-5.4%	0.0%	0.3%
Cc1cccc2cc(CN(Cc3ccc(F)cc3)C(=O)N3CCOCC3)c3nnnn3c12	-18.1	-20.7%	23.8µM*	2.9%	1.7%
COC(=O)N1C(=O)[C@](Cc2ccccc2)(c2ccccc2)N1C(=O)OC	-4.2	-26.7%	15µM*	-0.3%	5.2%
COc1ccccc1C(=O)NN1C(=O)/C(=C/c2cccn2C)SC1=S	/	/	/	3.9%	/
CCOc1cc(/C=C2/C(=O)N(c3ccccc3)N=C2C)ccc1OC(=O)c1ccco1	/	?	1.5µM*	-1.5%	?
NS(=O)(=O)c1ccc(NC(=S)NNC(=O)c2ccc(Br)o2)cc1	2.4	-26.7%	-8.3%	-0.9%	1.8%
CCc1nnc(NS(=O)(=O)c2ccc(NC(=S)NC(=O)/C=C/c3ccc(OC)cc3)cc2)s1	-9.9	-6.8%	26.7µM*	0.6%	?
Cc1cccc(CN2CCN(CC(=O)Nc3c(C)cccc3C)S2(=O)=O)c1	/	5.1%	/	/	/
COc1ccccc1C(c1nnnn1Cc1ccccc1)N1CCN(C2CCCC2)CC1 (stereo unspecified)	-6.1	4.0%	29.9µM*	1.9%	4.9%
CCOc1ccc(C(=O)N(Cc2ccc(C(C)C)cc2)Cc2ccco2)cc1	/	-10.4%	/	/	/
CN(C)c1ccc(CNC(=O)c2sc3ncccc3c2-n2cccc2)cc1	/	-17.1%	/	/	/
C/C(=N\NS(=O)(=O)c1ccc([N+](=O)[O-])cc1)c1cccs1	-16.2	-24.8%	26.7µM*	-1.0%	3.9%
COc1cc(-c2nc3ccccc3s2)ccc1O	/	-12.1%	-9.6%	4.5%	-16.8%
Cc1csc2nc(COC(=O)c3cccc(NC(=O)c4cccc(Cl)c4)c3)cc(=O)n12	/	-16.6%	/	/	/
CCOC(=O)c1ccccc1NC(=O)c1cn(CC)c2nc(C)ccc2c1=O	-6.1	-7.7%	26.7µM*	-1.8%	5.7%
COC(=O)Cn1c(=O)c(C)nc2ccccc21	-10.6	-14.7%	29.9µM*	6.8%	9.1%
CCN(CC)CCP(=O)(c1ccccc1)c1ccccc1	/	-14.0%	-2.0%	0.1%	-5.5%[57.1 µM]
Cc1cccc(-n2c3c(cc(-c4nc(-c5ccc(Cl)cc5)cs4)c2=O)C(=O)CC(C)(C)C3)c1	/	13.7%	/	/	/
COc1cc(C(=O)Nc2ccc(-c3nc4ccccc4o3)c(O)c2)cc(OC)c1OC	/	9.6%	/	/	/
SMILES	PI5P4K alpha inh	USP1-UAF1 inh	PLK1 PBD block	USP2a inh	WRN inhibitor
CS(=O)(=O)n1nc(OC(=O)c2cc(Br)ccc2Cl)cc1N	-6.8	-7.8%	10.6µM*	-1.4%	0.2%
O=C(NCCc1cn[nH]c1)C1CCC(=O)N(CCc2cccc(F)c2)C1 (stereo unspecified)	-15.1	-7.6%	3.36µM*	0.5%	-6.1%
CCOc1ccc(Nc2ncnc3c2nc2n3CCCCC2)cc1	/	-19.0%	/	/	/
CCOC(=O)Cc1csc(NC(=O)Cn2cnc3c2c(=O)n(C)c(=O)n3C)n1	-18.0	-3.2%	11.9µM*	-1.0%	7.3%[57.1 µM]
COc1ccc(S(=O)(=O)N2CN(Cc3ccco3)c3nc4ccccc4nc32)cc1	/	?	-26.7%	1.0%	56.2µM*
O=C(OCCN1C(=O)c2cccc3c(N4CCOCC4)ccc(c23)C1=O)c1ccccc1Cl	-7.1	?	?	?	-1.5%
CCn1cc2nc(SCc3cccc(C(F)(F)F)c3)n(Cc3ccc(OC)cc3)c(=O)c2n1	/	-12.8%	/	/	/
CCOc1ccc(C2C(=O)N(C3CCCCCC3)CC(=O)N2CCc2ccccc2)cc1OC (stereo unspecified)	/	1.3%	/	/	/
CCn1nc(C)cc1C(=O)N1CCCC(N2CCN(c3cccc(Cl)c3)CC2)C1 (stereo unspecified)	/	/	/	-1.3%	/
CC[C@]1(c2ccccc2)C(=O)N(C(=O)OC)N1C(=O)OC	-19.5	-13.0%	10.6µM*	-0.3%	-2.8%
CCn1c(SCc2c(F)cccc2Cl)nc(=O)c2c(C(=O)OC)cc(C3CC3)nc21	/	6.6%	/	/	/
O=C(O)CCCn1cc(NC(=O)c2cccc(F)c2)cn1	0.9	-15.7%	5.1%	2.1%	-0.1%
CCN(CC)c1ccc(/C=C(\C#N)C(=O)c2ccc(Br)cc2)cc1	-1.8	25.1µM*	-67.5%	?	28.2µM*
COc1cccc2c1C(=O)c1c(O)c3c(c(O)c1C2=O)C[C@@](O)(C(=O)CO)C[C@@H]3O[C@H]1C[C@H](N)[C@@H](O)[C@H](C)O1	-19.2	28.2µM*	?	/	56.2µM*
CC(=O)c1cccc(NC(=O)CN2C(=O)c3cccnc3Sc3ccccc32)c1	/	1.1%	/	/	/
CC(C)(C)c1ccc(C(=O)Nc2onc3c2CCCC3)cc1	/	-14.6%	/	/	/
COC(=O)c1ccc(CN(C(C)=O)c2ccccc2)o1	-0.2	3.4%	26.7µM*	1.3%	-3.1%
O=C(CSc1ncc2c(n1)-c1ccccc1N(Cc1ccc(F)cc1)S2(=O)=O)NCc1ccccc1	/	-15.0%	/	/	/
CCC(=O)Nc1nnc(CCc2ccccc2)s1	?	-4.0%	-4.2%	2.7%	-0.4%
COc1cccc(CN2C(=O)c3ccccc3Sc3ccc(C(=O)NCCc4ccc(Cl)cc4)cc32)c1	/	-18.0%	/	/	/
CCN(CC)CCn1c(NCc2cc(OC)ccc2OC)nc2ccccc21	-7.4	-9.8%	26.7µM*	2.1%	8.1%
CCOC(=O)c1cc(-c2cccnc2)nn1-c1ccccc1C	-18.8	-18.5%	26.7µM*	1.4%	-0.1%
O=c1c2c(-c3ccccc3)csc2ncn1/N=C/c1cccc([N+](=O)[O-])c1O	-102.9*	-2.7%	-17.9%	-4.8%	-5.9%
NC(=O)c1cc(S(=O)(=O)N2CCc3ccccc3C2)cs1	5.2	-21.7%	21.2µM*	0.9%	-23.3%
Nc1ncc(Br)cc1S(=O)(=O)Nc1cc(C(F)(F)F)cc(C(F)(F)F)c1	23.1	-22.5%	29.9µM*	-1.8%	?
COc1ccc(C2CC(=O)N3CN(C4CCCCC4)CSC3=C2C#N)c(OC)c1 (stereo unspecified)	/	2.24µM*	/	/	/
COc1ccc(Cn2c(CCC(=O)NCc3cccc(Cl)c3)nc3cccnc32)cc1	/	-25.5%	/	/	/

Screening data: PubChem, National Center for Advancing Translational Sciences (NCATS)
